# Laboratory results: the supplement of paper PMC10338343
# ± gives the standard deviation.
# Tested on: MILI (PIWIL2) piRISC loaded with piRNA #1 (26 nt)
# Experiment: pre-steady-state target cleavage rate (min^-1); guide: piRNA #1 5'p-UGAGGUAGUAGGUUGUAUAGUAUCCA; MIWI and MILI are mouse PIWI proteins and EfPiwi is from a freshwater sponge; tags in brackets are library labels; higher = faster piRNA-guided slicing of the target
# Settings: auxiliary factor: 500 nM mouse GTSF1
# Outline: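 The pre-steady-state cleavage rate was obtained by Cleave-'n-Seq with a burst-and-steady-state fit. A transcribed, DNA-blocked target RNA library (0.1 nM) was mixed with 1 nM active affinity-purified piRISC carrying one synthetic guide, with or without 500 nM GTSF1 partner protein, in HEPES–potassium acetate buffer at 33 °C for 0–8 or 0–960 min. Uncleaved targets were sequenced and normalised to depth and to weakly complementary targets, with three trials pooled and k3 capped at 0.0001 min^-1.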
row,Sequence,pre-steady-state target cleavage rate
1,GGAGAGGAUACUAUACAACCUACUUACCUCA,0.162 ± 0.015
2,GGAGACCAUACUUUACAACCUACUACCUCA,0.168 ± 0.014
3,GGAGACCAUACUAUACAUCCUACUACCACA,0.279 ± 0.028
4,GGAGUGGAUACUAUACAACCUACUACCUA,0.103 ± 0.014
5,GGAGACCUAUGUAUACAACCUACUGACCUCA,0.0132 ± 0.0038
6,GGAGACCUUACUAGACAACCUACUACCUCA,0.155 ± 0.015
7,GGAGACCUUAACUAUACAACCUACUACCUCA,0.138 ± 0.01
8,GGAGACCUUACUAUACAACCUACUAACCUCA,0.178 ± 0.018
9,GGAGUGGAUACUAUACAACCUACUACGAGA,0.0112 ± 0.004
10,GGAGACCUUACUAUAUAACCUACUACCUCA,0.124 ± 0.0081
11,GGAGUGGAUACUAUUCAACGUACUACCUCA,0.0305 ± 0.004
12,GGAGUGGAUACUAUACAACCUACUAUCUCA,0.137 ± 0.011
13,GGAGUGGAUACUAUACUACCAACUACCUCA,0.00975 ± 0.0022
14,GGAGACGAUACUAUUACAACCUACUACCUCA,0.172 ± 0.011
15,GGAGUGGAUACAAUACAACCUACUAGCUCA,0.0614 ± 0.0087
16,GGAGAGGAUACUAAACAACCUACAACCUCA,0.119 ± 0.014
17,GGAGACCAUACUAUACAUCCUAGUACCUCA,0.0776 ± 0.018
18,GGAGACCUUACAAUACAACGUACUACCUCA,0.0135 ± 0.0052
19,GGAGAGGAUACUAUACAACCUACGUACCUCA,0.0773 ± 0.012
20,GGAGACCAUACUAUACAACCUACAUCCUCA,0.1 ± 0.014
21,GGAGAGGAUACCUAUACAACCUACUACCUCA,0.123 ± 0.027
22,GGAGACCAUACUAUACACCUACUACCUCA,0.0288 ± 0.0078
23,GGAGACGAUACAUAUACAACCUACUACCUCA,0.111 ± 0.013
24,GGAGAGGAUACUAUACAACCUACUACCAUCA,0.0616 ± 0.0087
